# Laboratory results: PubChem BioAssay AID2308 (National Center for Advancing Translational Sciences (NCATS), 2010)
# Records with an inconclusive call do not appear. Active and inactive are the calls of the source. Calls come from the whole dose curve; as a rule, active = well fitted curve in the direction sought with a large enough effect in the signal ratio (not every such curve was filed as active); inconclusive = small, poorly fitted or top-dose-only effect, or a change in a side signal; inactive = no such curve, though single readings can be large or run the other way; the % refers to the signal ratio.
# Molecular target: Inositol monophosphatase 1 (Rattus norvegicus) (UniProt P97697)
# Sequence (P97697 whole entry, looked up): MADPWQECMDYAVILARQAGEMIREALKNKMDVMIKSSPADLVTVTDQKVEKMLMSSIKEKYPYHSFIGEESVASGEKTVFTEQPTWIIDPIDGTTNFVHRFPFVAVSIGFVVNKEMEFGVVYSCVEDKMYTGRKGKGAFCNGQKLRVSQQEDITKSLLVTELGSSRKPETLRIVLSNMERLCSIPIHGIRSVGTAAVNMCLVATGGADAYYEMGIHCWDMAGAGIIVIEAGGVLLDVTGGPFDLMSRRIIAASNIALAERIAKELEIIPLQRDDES
# Assay: Confirmation Assay for Identifying the Cell-Membrane Permeable IMPase Inhibitors
# Settings: CHO-M1 cells, carbachol-stimulated IP1 accumulation, HTRF ratio; series mostly up to 41.5 µM; activity change, negative = inhibition: at the top concentration
# From the text: NIH Chemical Genomics Center [NCGC] NIH Molecular Libraries Probe Production centers Network [MLPCN] MLPCN Grant: X01 MH082413-01 Assay Submitter (PI): Wei Zheng NCGC Assay Overview: Lithium has been widely used for the treatment of bipolar disorder. But lithium has a narrow therapeutic index and it can cause side effects such as thirst, weight gain, tremor, polyuria and memory problems. Although the mechanism for lithium action in treatment of bipolar disorder is still not fully understood, inhibition of inositol monophosphatase (IMPase) and the subsequent depletion of the inositol pool in living cells have been implicated as the primary therapeutic benefit of lithium therapy. Therefore, a selective IMPase inhibitor with reduced side effects might be a good drug candidate to replace lithium for the treatment of bipolar disorder. Several IMPase inhibitors have been discovered previously. However, they are not suitable for therapeutic use because of their poor cell membrane penetrability or oral bioavailability; the development of new cell-permeable IMPase inhibitors is needed. IMPase catalyzes the hydrolysis of inositol-1-phosphate (IP1) to release free inositol. Binding of an agonist to a Gq coupled GPCR results in the activation of PLC, which hydrolyzes the PIP2 to form inositol-1,4,5-trisphosphate (IP3) and diacyl glycerol (DAG). While DAG activates protein kinase C (PKC), IP3 triggers the elevation of intracellular free Ca2+. The IP3 is very rapidly inactivated by hydrolysis to IP2, IP1 and then inositol by a series of enzymes including IMPase. Free inositols are used for synthesis of PI and thus start another inositol cycle. To identify new cell-permeable IMPase inhibitors, we developed a cell-based IMPase assay in which the cytosolic IP1 is measured by a time-resolved fluorescence resonance energy transfer (TR-FRET) assay. In this assay, an IP1 specific antibody is used to detect the labeled IP1 tracer. When the cell lysate contains the elevated IP1 due to the inhibition of IMPase, the TR-FRET between the labeled antibody and IP1 tracer is disrupted resulting in a reduction in the total signal. Since the TR-FRET is used, this cell-based assay is a homogenous assay without cell wash and medium change that is suitable for assay miniaturization and HTS.
# NCGC IMPase Assay Protocol Summary A Chinese hamster ovary (CHO) cell line stably expressing the M1 receptor (CHO-M1) was obtained from ATCC and maintained in F-12 Kaighn's media (Invitrogen, Carlsbad, CA, 21127) supplemented with 10 % FBS, 100 units/ml penicillin, 100 ug/ml streptomycin and 250 ug/ml geneticin at 37C, 5% CO2 in a humidified atmosphere. Before the assay, aliquots of cells were frozen and stored at -135C. The assay was performed in 1536-well format. Data are reported for both the ratio of the two emission wavelengths, and also for the component 'donor' channel, Em2=620. Data were normalized to the controls for basal activity (DMSO only) and 100% inhibition (18.4 mM LiCl). AC50 values were determined from concentration-response data modeled with the standard Hill equation. IMPase 1536-well assay protocol: (1) Plate 4 ul/well (2000 cells) of cell suspension from frozen CHO-M1 Cells in white, tissue culture treated 1536-well plates that are cultured at 37C, 5 % CO2 for 16 to 30 hours. (2) Add 23 nl/well of compound in DMSO solution. The final titration for each compound was between 0.6 nM and 46 uM. […]
SMILES,"activity change, negative = inhibition",Potency
CCc1c(C)nc2c(OC)cccc2c1SCCC(=O)O,-23.6% (inactive),–
Cc1ccc(-c2c(C(=O)Nc3ccccc3C)c(C)[nH]c(=S)c2C#N)o1,-20.4% (inactive),–
COc1ccc(/C=C2\CCCC3C2=NN(C(=O)c2ccco2)C3c2ccc(OC)c(OC)c2)cc1OC (stereo unspecified),-14.2% [at 198 µM] (inactive),–
[Li+],–,708 µM (active)
COc1ccc(C2c3c(ncn(CCN4CCOCC4)c3=N)Oc3ccc4ccccc4c32)cc1OC (stereo unspecified),-8.46% (inactive),–
O=C(NC1CCS(=O)(=O)C1)C1C2CC3CC(C2)CC1C3 (stereo unspecified),13.9% (inactive),–
CCOC(=O)c1cc2c(=O)n3ccccc3nc2n(Cc2ccco2)c1=NC(=O)c1cccnc1,-14.5% (inactive),–
CC1(C)Cc2c(ccc3ccccc23)C2=C(C(=O)N3CCCC3)C(=O)C(=O)N21,18.9% (inactive),–
CC(=O)C1=C(O)C(=O)N(Cc2ccco2)C1c1ccccc1F (stereo unspecified),-31.2% (inactive),–
O=P(O)(OCc1ccccc1)OCc1ccccc1,17.9% (inactive),–
N#CC1=C(N)Oc2n[nH]c(-c3ccccn3)c2C1c1c(F)cccc1Cl (stereo unspecified),22.4% (inactive),–
N#Cc1c(-c2ccc(Br)cc2)nc2n(c1=O)CCCS2,-12.4% (inactive),–
COc1cccc(NC(=O)CN(C)C(C)C(=O)Nc2cc([N+](=O)[O-])ccc2Cl)c1 (stereo unspecified),33.2% (inactive),–
CNC(=O)c1ccc(NC(=O)/C=C/c2cccc(F)c2)cc1,2.85% (inactive),–
O=C(CCC(=O)c1cccs1)NCc1cccnc1,11.4% (inactive),–
CC(C)(C)c1ccc(-c2nnc3sc(-c4ccccn4)nn23)cc1,-5.12% [at 198 µM] (inactive),–
N#CCN1CCC(c2cc(-c3ccco3)n[nH]2)CC1,11.4% (inactive),–
COc1ccc(N2CSC3=C(C#N)C(c4cccs4)CC(=O)N3C2)cc1 (stereo unspecified),-29.2% (inactive),–
C[N+](C)(CCCCCC[N+](C)(C)CCCN1C(=O)c2cccc3cccc(c23)C1=O)CCCN1C(=O)c2cccc3cccc(c23)C1=O,-14.1% (inactive),–
O=C(NCCCn1ccnc1)c1cc(-c2ccncc2)nc2ccccc12,3.25% (inactive),–
COc1ccc2oc(-c3ccccc3)c(C(N)=O)c2c1,6.28% (inactive),–
